A number with no mark means an inactive call. Inconclusive results are not listed. Entries that show only a call come without a potency. Activity calls are given as the source filed them. Unless noted, the call rests on the fitted dose curve.
Legend:
[1] = Nuclear factor erythroid 2-related factor 2/antioxidant responsive element (Nrf2/ARE) small molecule agonists: qHTS cell viability counter screen in human keratinocytes (AID 1919968; active means well fitted curve in the direction sought with a large enough effect in the repeat runs; an effect the other way counts as inactive or inconclusive; further: nearly all actives have a fitted effect of over 55% in size)
How it was run: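 KeratinoSens HaCaT cells, 1,500/well, preincubated 5 h, then exposed to compounds in DMSO for 23 h at 37 C/5% CO2. Viability read as CellTiter-Fluor fluorescence after 1 h, in the same wells as the ARE-luciferase read.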

[2] = Nuclear factor erythroid 2-related factor 2/antioxidant responsive element (Nrf2/ARE) small molecule agonists: luciferase reporter gene qHTS assay in human keratinocytes (AID 1919969); further: nearly all actives have a fitted effect of over 35% in size; further: potency means the concentration at half of the fitted maximal effect
[3] = target: Gonadotropin-releasing hormone receptor (Homo sapiens) (UniProt P30968); assay: Human gonadotropin-releasing hormone receptor (GnRHR) small molecule agonists, calcium flux assay in GnRHR-HEK293 cells (AID 1920063); further: nearly all actives have a fitted effect of over 35% in size
How it was run: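 HEK293 cells stably expressing human GnRHR were dye-loaded for 1 h at 37 C. Compound was added in agonist mode and fluorescence (Ex/Em 480/540) recorded kinetically for 3 min. Fifteen concentrations, triplicates.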

[4] = target: KiSS-1 receptor (Homo sapiens) (UniProt Q969F8); assay: Human kisspeptin (KISS1R) small molecule agonists, calcium flux assay in KISS1R-HEK293 cells (AID 1920064; active means well fitted curve in the direction sought with a large enough effect in the repeat runs; an effect the other way counts as inactive or inconclusive)
How it was run: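 HEK293 cells stably expressing human KISS1R were loaded with calcium dye for 1 h at 37 C, then given compound; fluorescence (Ex/Em 480/540) was read kinetically for 3 min. Fifteen concentrations, triplicate.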

[5] = G protein-coupled receptor (GPCR) small molecule agonists, calcium flux assay: HEK293 wild type cell line counter screen (AID 1920065)
How it was run: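 Wild-type HEK293 cells plated 18 h, loaded with calcium dye 1 h at 37 C, then compounds added in agonist mode (ATP as positive control). Kinetic fluorescence Ex/Em 480/540 recorded 3 min at 1 sec intervals; 15 concentrations, triplicate.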

[6] = p53 small molecule agonists, cell-based qHTS assay with human liver microsomes (AID 1963577)
How it was run: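 p53RE-bla reporter cells were pre-incubated 5 h at 37 C, then treated with compounds plus human liver microsomes (0.5 mg/mL final) and NADPH (0.5 mg/mL final) for 16 h at 37 C. Beta-lactamase activity was read by LiveBLAzer fluorescence after 2 h at room temperature.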

[7] = p53 small molecule agonists, cell-based qHTS assay with rat liver microsomes (AID 1963578)
How it was run: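 p53RE-bla cells were exposed to compounds together with rat liver microsomes (0.5 mg/mL final) and NADPH (0.5 mg/mL final) for 16 h at 37 C, then read by LiveBLAzer beta-lactamase fluorescence after 2 h at room temperature.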

[8] = p53 small molecule agonists, cell-based qHTS assay with human liver microsomes: qHTS cell viability counter screen (AID 1963579); further: nearly all actives have a fitted effect of over 45% in size
How it was run: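 p53RE-bla cells (4,000/well) were pre-incubated 5 h at 37 C, then given compounds in DMSO plus human liver microsomes (0.5 mg/mL final) and NADPH (0.5 mg/mL final) for 16 h at 37 C. Viability was read by CellTiter-Glo luminescence.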

[9] = p53 small molecule agonists, cell-based qHTS assay with rat liver microsomes: qHTS cell viability counter screen (AID 1963580); further: nearly all actives have a fitted effect of over 45% in size
How it was run: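 Viability is assessed in parallel with the p53 reporter read: HCT-116 p53RE-bla cells receive compounds plus rat microsomes and NADPH (0.5 mg/mL final apiece), incubate 16 h at 37 C, and then CellTiter-Glo luminescence is recorded.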

[10] = p53 small molecule agonists, cell-based qHTS assay: qHTS cell viability counter screen (AID 1963581); further: nearly all actives have a fitted effect of over 45% in size
How it was run: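 p53RE-bla HCT-116 cells, compounds added 5 h after plating and incubated 16 h at 37 C. Cytotoxicity measured in the same wells as intracellular ATP by CellTiter-Glo luminescence after 30 min at room temperature.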

[11] = p53 small molecule agonists, cell-based qHTS assay (AID 1963582; active means well fitted activation curve with a large enough effect in the signal ratio in the repeat runs, not every such curve was filed as active; the % refers to the signal ratio)
How it was run: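 p53RE-bla reporter cells, compounds added in DMSO after 5 h plating, incubated 16 h at 37 C. Beta-lactamase read via 2 h room-temperature LiveBLAzer B/G FRET substrate, fluorescence intensity.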

[12] = target: 5-hydroxytryptamine receptor 2A (Homo sapiens) (UniProt P28223); assay: 5-hydroxytryptamine receptor 2A (HTR2A) small molecule antagonists, cell-based qHTS assay (AID 1963586); further: nearly all actives have a fitted effect of over 45% in size
How it was run: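 Antagonist-mode intracellular calcium assay: DOI (4 nM) added after 5 min compound pre-incubation at room temperature to dye-loaded HTR2A-CHO cells. Fluorescence followed for 3 min, sampled every second.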

[13] = target: 5-hydroxytryptamine receptor 2A (Homo sapiens) (UniProt P28223); assay: 5-hydroxytryptamine receptor 2A (HTR2A) small molecule agonists, cell-based qHTS assay (AID 1963587); further: nearly all actives have a fitted effect of over 30% in size
How it was run: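 CHO cells stably expressing human HTR2A, plated 18 h, loaded with calcium dye 1 h at 37 C. Agonist mode: compounds added and intracellular calcium fluorescence recorded kinetically for 2 min at 1 sec intervals.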

[14] = target: Muscarinic acetylcholine receptor M1 (Homo sapiens) (UniProt P11229); assay: Cholinergic receptor muscarinic 1 (CHRM1) small molecule antagonists, cell-based qHTS assay (AID 1963588); further: nearly all actives have a fitted effect of over 40% in size; further: potency means the concentration at half of the fitted maximal effect
How it was run: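 CHRM1-CHO calcium-flux assay, antagonist mode. Cells were seeded 18 h, dye-loaded 1 h at 37 C and given compound for 5 min at RT, then acetylcholine was added at 50nM. FDSS fluorescence was read 3 min; 15 concentrations, three runs.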

[15] = target: Muscarinic acetylcholine receptor M1 (Homo sapiens) (UniProt P11229); assay: Cholinergic receptor muscarinic 1 (CHRM1) small molecule agonists, cell-based qHTS assay (AID 1963589); further: nearly all actives have a fitted effect of over 35% in size
How it was run: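 CHO cells stably expressing human CHRM1 were loaded with calcium dye for 1 h at 37 C, then compound was added in agonist mode. Intracellular calcium fluorescence was followed kinetically at 1 s intervals. Fifteen concentrations were tested in three independent runs.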

[16] = cAMP Responsive Elements (CRE) small molecule agonists, cell-based qHTS assay (AID 1963590)
How it was run: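 CRE-bla HEK 293T cells, 2,000/well in DMEM with 10% dialyzed FBS and 25 mM HEPES, pre-incubated 18 h at 37 C, then exposed to compound 3 h at 37 C. Beta-lactamase reporter read with LiveBLAzer B/G FRET substrate after 2 h at room temperature.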

[17] = cAMP Responsive Elements (CRE) small molecule antagonists, cell-based qHTS assay (AID 1963591; active means well fitted inhibition curve with a large enough effect in the signal ratio in the repeat runs, not every such curve was filed as active; the % refers to the signal ratio)
How it was run: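 CRE-bla HEK293T cells plated 18 h, then given compound plus NKH477 at 0.25 uM final for 3 h at 37C. Beta-lactamase reporter read with LiveBLAzer B/G FRET substrate after 2 h at room temperature.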

[18] = target: Beta-2 adrenergic receptor (Homo sapiens) (UniProt P07550); assay: Adrenergic beta2 receptor (ADRB2) small molecule antagonists, cell-based qHTS assay (AID 1963592); further: series mostly up to about 92 µM; nearly all actives have a fitted effect of over 50% in size
How it was run: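 Cells (CHO, stable ADRB2 overexpression) incubated 18-20hr at 37C; compounds added from DMSO; agonist mix (1nM isoproterenol, 100uM IBMX, 25uM Ro-20-1724) added; 0.5hr RT; d2-cAMP and anti-cAMP-cryptate added; 1hr RT; 665/615 nm read.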

[19] = target: D(2) dopamine receptor (Homo sapiens) (UniProt P14416); assay: Dopamine D2 receptor (DRD2) small molecule agonists, cell-based qHTS assay (AID 1963594); further: nearly all actives have a fitted effect of over 35% in size
How it was run: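 HEK293 cells stably expressing human DRD2, pre-treated with PDE inhibitor Ro20-1724 (0.1 mM final) and compound 10 min at room temperature, then stimulated with NKH477 (200nM […]) for 30 min. cAMP read by HTRF (665/620 nm).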

[20] = target: D(2) dopamine receptor (Homo sapiens) (UniProt P14416); assay: Dopamine D2 receptor (DRD2) small molecule antagonists, cell-based qHTS assay (AID 1963595; active means well fitted inhibition curve with a large enough effect in the signal ratio in the repeat runs, with a control signal flat; the % refers to the signal ratio)
How it was run: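 Readout: HTRF cAMP, cAMP-d2 competing with cellular cAMP for anti-cAMP cryptate, read after 1 h. Cells: DRD2-HEK293. Conditions: 0.1 mM Ro20-1724, 12 nM quinpirole, 200 nM NKH477, 30 min RT.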

Muscarinic acetylcholine receptor M1 (Homo sapiens), sequence (P11229 whole entry, looked up): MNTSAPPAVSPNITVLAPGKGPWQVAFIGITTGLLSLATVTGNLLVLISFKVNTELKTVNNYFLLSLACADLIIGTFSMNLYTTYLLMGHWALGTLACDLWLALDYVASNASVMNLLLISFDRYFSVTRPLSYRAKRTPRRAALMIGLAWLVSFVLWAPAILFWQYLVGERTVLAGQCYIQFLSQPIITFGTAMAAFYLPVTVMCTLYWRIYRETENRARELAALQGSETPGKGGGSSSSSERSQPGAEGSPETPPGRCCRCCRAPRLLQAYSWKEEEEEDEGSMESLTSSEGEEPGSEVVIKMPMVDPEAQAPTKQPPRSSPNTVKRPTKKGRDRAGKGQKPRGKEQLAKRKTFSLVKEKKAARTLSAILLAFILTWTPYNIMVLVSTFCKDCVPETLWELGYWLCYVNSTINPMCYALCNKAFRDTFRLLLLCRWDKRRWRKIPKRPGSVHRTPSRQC
KiSS-1 receptor (Homo sapiens), sequence (Q969F8 whole entry, looked up): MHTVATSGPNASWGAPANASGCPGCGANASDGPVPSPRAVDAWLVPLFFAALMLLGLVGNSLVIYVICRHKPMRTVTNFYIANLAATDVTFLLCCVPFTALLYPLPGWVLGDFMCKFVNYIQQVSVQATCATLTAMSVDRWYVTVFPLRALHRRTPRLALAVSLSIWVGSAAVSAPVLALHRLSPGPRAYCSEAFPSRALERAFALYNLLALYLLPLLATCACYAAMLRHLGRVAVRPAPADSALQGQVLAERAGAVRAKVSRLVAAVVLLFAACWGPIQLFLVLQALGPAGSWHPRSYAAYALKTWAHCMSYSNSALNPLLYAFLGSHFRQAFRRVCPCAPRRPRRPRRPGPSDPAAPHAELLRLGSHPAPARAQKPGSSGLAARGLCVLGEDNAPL
5-hydroxytryptamine receptor 2A (Homo sapiens), sequence (P28223 whole entry, looked up): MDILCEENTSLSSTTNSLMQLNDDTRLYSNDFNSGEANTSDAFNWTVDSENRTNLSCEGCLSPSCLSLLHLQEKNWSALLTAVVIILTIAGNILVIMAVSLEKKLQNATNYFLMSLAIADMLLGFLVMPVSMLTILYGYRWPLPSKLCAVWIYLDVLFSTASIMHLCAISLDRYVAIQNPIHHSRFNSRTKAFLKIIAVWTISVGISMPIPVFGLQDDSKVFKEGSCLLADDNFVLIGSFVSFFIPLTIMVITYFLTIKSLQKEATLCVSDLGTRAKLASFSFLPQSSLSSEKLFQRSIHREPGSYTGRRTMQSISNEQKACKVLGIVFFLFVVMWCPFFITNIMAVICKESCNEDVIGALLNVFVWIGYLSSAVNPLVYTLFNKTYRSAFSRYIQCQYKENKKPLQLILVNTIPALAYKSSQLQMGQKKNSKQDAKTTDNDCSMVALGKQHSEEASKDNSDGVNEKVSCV
Beta-2 adrenergic receptor (Homo sapiens), sequence (P07550 whole entry, looked up): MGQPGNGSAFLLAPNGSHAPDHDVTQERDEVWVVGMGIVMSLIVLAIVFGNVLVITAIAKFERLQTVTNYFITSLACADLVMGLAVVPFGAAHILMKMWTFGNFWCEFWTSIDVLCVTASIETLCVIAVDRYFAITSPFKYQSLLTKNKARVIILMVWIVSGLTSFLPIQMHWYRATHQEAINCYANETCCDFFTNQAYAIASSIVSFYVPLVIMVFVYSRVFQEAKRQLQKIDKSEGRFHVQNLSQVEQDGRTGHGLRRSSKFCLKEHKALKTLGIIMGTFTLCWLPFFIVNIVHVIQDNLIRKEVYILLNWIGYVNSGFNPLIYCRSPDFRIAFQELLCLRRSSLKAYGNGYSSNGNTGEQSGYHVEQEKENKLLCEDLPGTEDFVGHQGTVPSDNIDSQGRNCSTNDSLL
Gonadotropin-releasing hormone receptor (Homo sapiens), sequence (P30968 whole entry, looked up): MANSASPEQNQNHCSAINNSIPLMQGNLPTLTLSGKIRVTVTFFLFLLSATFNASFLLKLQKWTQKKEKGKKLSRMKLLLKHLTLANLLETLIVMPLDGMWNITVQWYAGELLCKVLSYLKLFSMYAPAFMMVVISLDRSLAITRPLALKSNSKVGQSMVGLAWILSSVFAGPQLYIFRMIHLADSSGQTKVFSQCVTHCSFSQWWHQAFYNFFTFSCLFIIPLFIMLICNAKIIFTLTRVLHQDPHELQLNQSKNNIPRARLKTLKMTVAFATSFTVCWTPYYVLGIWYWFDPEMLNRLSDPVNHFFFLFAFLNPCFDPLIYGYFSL
D(2) dopamine receptor (Homo sapiens), sequence (P14416 whole entry, looked up): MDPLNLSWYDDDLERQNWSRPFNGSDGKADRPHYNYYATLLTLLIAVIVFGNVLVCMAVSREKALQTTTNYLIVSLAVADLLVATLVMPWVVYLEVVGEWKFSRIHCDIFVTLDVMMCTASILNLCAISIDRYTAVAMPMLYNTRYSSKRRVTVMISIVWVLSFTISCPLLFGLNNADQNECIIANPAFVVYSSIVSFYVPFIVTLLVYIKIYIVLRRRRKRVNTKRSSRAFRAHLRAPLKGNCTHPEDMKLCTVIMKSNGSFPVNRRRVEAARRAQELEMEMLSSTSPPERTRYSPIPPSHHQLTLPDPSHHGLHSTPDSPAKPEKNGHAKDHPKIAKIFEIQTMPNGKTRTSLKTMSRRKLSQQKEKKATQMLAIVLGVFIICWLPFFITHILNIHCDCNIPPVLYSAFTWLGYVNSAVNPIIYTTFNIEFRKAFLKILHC

Compound | Potency [1] | Potency [2] | Potency [3] | outcome [4] | outcome [5] | Potency [6] | Potency [7] | Potency [8] | Potency [9] | Potency [10] | Potency [11] | Potency [12] | Potency [13] | Potency [14] | Potency [15] | Potency [16] | Potency [17] | Potency [18] | Potency [19] | Potency [20]
CCCCCCCCCCCCCC(=O)OCC(O)CO (stereo not given) | inactive | inactive | inactive | inactive | inactive | inactive | inactive | inactive | inactive | inactive | inactive | inactive | inactive | inactive | inactive | inactive | inactive | inactive | inactive | inactive
CC(C)(C)OC(=O)N1C[C@@H](F)C[C@H]1C(=O)O | inactive | inactive | inactive | inactive | inactive | inactive | inactive | inactive | inactive | inactive | inactive | inactive | inactive | inactive | inactive | inactive | inactive | inactive | inactive | inactive
CCCc1ccc(O)c(OC)c1 | inactive | inactive | inactive | inactive | inactive | inactive | inactive | inactive | inactive | inactive | inactive | inactive | inactive | inactive | inactive | inactive | inactive | inactive | inactive | inactive
CC(C)(C)N(CCO)CCO | inactive | inactive | inactive | inactive | inactive | inactive | inactive | inactive | inactive | inactive | inactive | inactive | inactive | inactive | inactive | inactive | inactive | inactive | inactive | inactive
C[C@H](CCC(=O)NCC(=O)O)[C@H]1CC[C@H]2[C@@H]3[C@H](O)C[C@@H]4C[C@H](O)CC[C@]4(C)[C@H]3C[C@H](O)[C@]12C | inactive | inactive | inactive | inactive | inactive | inactive | inactive | inactive | inactive | inactive | inactive | inactive | inactive | inactive | inactive | inactive | inactive | inactive | inactive | inactive
Cc1cscn1 | inactive | inactive | inactive | inactive | inactive | inactive | inactive | inactive | inactive | inactive | inactive | inactive | inactive | inactive | inactive | inactive | inactive | inactive | inactive | inactive
CCCCCCCCCI | inactive | inactive | inactive | inactive | inactive | inactive | inactive | inactive | inactive | inactive | inactive | inactive | inactive | 8.55 µM (active) | inactive | inactive | inactive | inactive | inactive | inactive
CC/C=C\CCCCO | inactive | inactive | inactive | inactive | inactive | inactive | inactive | inactive | inactive | inactive | inactive | inactive | inactive | inactive | inactive | inactive | inactive | inactive | inactive | inactive
Cc1cc(C)cc([N+](=O)[O-])c1 | inactive | inactive | inactive | inactive | inactive | inactive | inactive | inactive | inactive | inactive | inactive | inactive | inactive | inactive | inactive | inactive | inactive | inactive | inactive | inactive
OC1OCCOC1O (stereo not given) | inactive | inactive | inactive | inactive | inactive | inactive | inactive | inactive | inactive | inactive | inactive | inactive | inactive | inactive | inactive | inactive | inactive | inactive | inactive | inactive
C=C(C)C(=O)OCCOCC | inactive | 54.7 µM (active) | inactive | inactive | inactive | inactive | inactive | inactive | inactive | inactive | inactive | inactive | inactive | inactive | inactive | inactive | inactive | inactive | inactive | inactive
Nc1ccccc1S(=O)(=O)c1ccccc1 | inactive | inactive | inactive | inactive | inactive | inactive | inactive | inactive | inactive | inactive | inactive | inactive | inactive | inactive | inactive | inactive | inactive | inactive | inactive | inactive
O=c1[nH]cnc2nc[nH]c12 | inactive | inactive | inactive | inactive | inactive | inactive | inactive | inactive | inactive | inactive | inactive | inactive | inactive | inactive | inactive | inactive | inactive | inactive | inactive | inactive
CCO[Si](OCC)(OCC)OCC | inactive | inactive | inactive | inactive | inactive | inactive | inactive | inactive | inactive | inactive | inactive | inactive | inactive | inactive | inactive | inactive | inactive | inactive | inactive | inactive
